# FXIIa inh mix: human factor XIIa inhibitors, primary screen, biochemical, pooled compound mixtures, fluorogenic substrate | AID 684, 2007 | purified FXIIa | Coagulation factor XII (Homo sapiens), P00748 | inhibition, % at 5 µM | hit rate 0.2% among 62,000;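 note: 0% = enzyme without compound and 100% = no enzyme blank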
# FXIa mix inh: FXIa protease inhibitors in compound pools, primary screen, biochemical, 10-compound mixtures; Coagulation factor XI (Homo sapiens), P03951; purified FXIa, fluorogenic substrate, pooled mixtures; inhibition, % at 5 µM; hit rate 0.19% among 62,000; AID 680, 2007;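 note: each value is inhibition by a whole ten-compound pool holding the compound; 0% = enzyme with no mixture and 100% = wells lacking enzyme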
# SK-BR-3 tox 24h: SK-BR-3 proliferation inhibitors, primary screen, cell-based, human, 24 h | SK-BR-3 viability, CellTiter-Glo ATP luminescence; hits give low values | viability, % at 10 µM | hit rate 0.47% among 41,000;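 active = viability at or below the median of all test compounds minus 3 SD, in both replicates if run twice, cut at about 45% in these data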;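 note: 100% = median untreated cell wells and 0% = median positive control drug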
# Cathepsin G inh: human cathepsin G inhibitors, primary screen, biochemical, pooled compound mixtures, AMC fluorescence; inhibition, % at 5 µM (by protocol); purified enzyme, AMC-tetrapeptide fluorescence; P08311; hit rate 0.2% among 62,000;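 active = inhibition above 20% in each of the two mixture wells holding the compound; inactive = inhibition of 20% or less in either well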;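 note: 0% = enzyme control without mixture and 100% = blank lacking enzyme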
# Target sequence (P08311 21-244 limits assumed): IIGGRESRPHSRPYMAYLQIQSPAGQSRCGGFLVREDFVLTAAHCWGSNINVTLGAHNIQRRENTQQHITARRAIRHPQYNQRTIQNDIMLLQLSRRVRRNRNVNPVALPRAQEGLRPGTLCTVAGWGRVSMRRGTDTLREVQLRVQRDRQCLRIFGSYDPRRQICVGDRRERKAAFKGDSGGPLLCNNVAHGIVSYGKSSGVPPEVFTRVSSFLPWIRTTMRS
# HER2 expr 66K: inhibitors of Her2 protein expression, primary screen, SKBR-3 cells, AlphaScreen, 66K library; hit rate 0.69% among 65,000; AID 645, 2007; Receptor tyrosine-protein kinase erbB-2 (Homo sapiens), P04626; SKBR-3 HER2 protein level, 18-24 h; hits give low values; HER2 level % of control, % at 10 µM;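 active = HER2 level under 5% of the carrier-only control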;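 note: 100% = DMSO carrier and 0% = 500 nM PU-H71 HSP90 inhibitor; lower value means stronger loss of Her2 protein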
# C1s block: complement C1s protease inhibitors, primary screen, biochemical, 10-compound mixtures | Complement C1s subcomponent (Homo sapiens), P09871 | AID 538, 2006 | hit rate 0.16% among 62,000 | mean inhibition % of two 10-compound mixtures (hits give high values), % at 5 µM (by protocol) | purified C1s, fluorogenic AMC substrate, pooled mixtures;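 active = inhibition above 20% in each of the two 10-compound mixture wells holding the compound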;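 note: 0% = enzyme wells lacking compound mixture and 100% = no-enzyme blank wells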
# * marks the source's active call; other numbers are inactive results; x = no result given. This is a sample that favours compounds with a hit; in the whole collection about 1.5% have one here. Cut-off read from the data, not from the text of the source, unless noted: active = inhibition above about 20% (passing the limit was not always enough); inactive = the rest.
SMILES,FXIIa inh mix,FXIa mix inh,SK-BR-3 tox 24h,Cathepsin G inh,HER2 expr 66K,C1s block
CC(=O)Nc1sc2c(c1CN1CCN(c3ccccn3)CC1)CCCC2,8,-2,91,-3,95,-1
CCc1ccccc1N(C(=O)c1cccs1)C1C=CS(=O)(=O)C1 (centres undefined),-2,11,x,15,122,60*
COc1ccccc1N1C(=O)C2CC(C)=C(C)CC2C1=O (centres undefined),10,2,x,-4,148,-48
CC(=O)c1coc2ccc(OCCN3CCCCC3)cc12,10,-3,92,-6,126,-45
Cn1c(Cl)nc2ccccc21,-12,1,95,9,99,3
Cc1noc(C)c1COC(=O)c1ccccc1NC(=O)Cc1ccccc1,3,30,x,30,95,35*
COc1ccc(OCC(=O)Nc2ccc(N3CCOCC3)cc2)cc1,-29,7,x,-2,124,2
COC1(OC)N=C(NC(=O)Nc2ccccc2)C2(C#N)C(c3ccccc3)C12C#N (centres undefined),6,5,81,-4,117,3
Cc1nc(Cc2nnc(SCc3nc(N)nc(Nc4ccccc4C)n3)o2)cs1,9,7,36*,-2,95,4
CCN(CC)c1ccc2c(c1)oc(=O)c1c(Cl)cc(=O)oc12,3,5,x,5,-17*,-4
Cc1c(=O)n(OCc2ccccn2)c2ccccc2[n+]1[O-],4,14,84,4,121,5
Cc1noc(C)c1CSc1nnnn1-c1ccc(Cl)cc1,-3,3,x,-3,103,-6
Cc1ccc(NC(=O)CNc2cccc(C)c2C)c(C)c1,6,5,x,10,-28*,5
Cc1ccccc1-c1ccc(Nc2ccc(N3CCOCC3)cc2)nn1,1,12,62,2,66,7
O=C(c1cccs1)c1ccc(-c2cccs2)s1,4,-14,130,-4,-2.5*,-71
O=c1c2ccccc2nnn1CSc1nnc2sc3ccccc3n12,-2,9,x,4,81,9
Cc1ccc(-c2nnn(CC(=O)N(CC(=O)NC3CCCC3)c3cnc4ccccc4c3)n2)o1,0,8,94,0,133,5
Cc1cc(F)c(F)c(C(=O)N2CCN(C)CC2)c1Cl,-1,2,x,4,97,-8
O=C(CCN1C(=O)c2cccnc2C1=O)NC1CCCCCC1,-1,13,80,21,-17*,2
Clc1ccc(CSC2=NCCCN2)cc1Cl,0,15,x,11,-17*,8
CCC1Oc2ccc(C)cc2N(CC(=O)NCc2cc(OC)ccc2OC)C1=O (centres undefined),12,9,x,11,100,7
Cn1nc(C(=O)Nc2c(-c3ccccc3)nc3sccn23)c2ccccc2c1=O,1,2,x,10,1.1*,-5
Cc1sc2nc(CN(Cc3cccs3)C(=O)NC3CCCCC3)[nH]c(=O)c2c1C,9,-1,155,8,62,4
c1cncc(-c2nnc(-c3cccnc3)nn2)c1,6,-1,35*,7,55,-3
COc1cccc(-c2nnn(CC(=O)NC3CCCC3)n2)c1OC,6,22*,119,9,199,15
CS(=O)(=O)c1ccc(Cl)c(NC(=O)COC(=O)CNC(=O)c2ccc(Br)o2)c1,2,10,x,5,-22*,7
c1cc(CNC2=NCCCCC2)ccn1,-1,-13,x,1,96,-42
Cc1onc(-c2ccccc2)c1C(=O)NCCN1CCOCC1,-19,5,x,8,65,4
O=C(CSc1nc2ccccc2o1)Nc1ccccc1N1CCCCCC1,2,38*,82,46,94,-5
